Reference: PubChem BioAssay (EPA / NIEHS)
Active and inactive are the calls of the source. How the source made its calls: active means hit-call score of the fitted dose curve at least 0.9, where 1 is the maximum; inactive means score below 0.9.

Columns and labels:
[1] = read-out: Tissue Factor, F3 (gene 2152); assay: BSK_CASM3C_TissueFactor: BioMAP Diversity Plus: CASM3C Assay for Tissue Factor Biomarker Activity (AID 2283052); conditions: primary human coronary artery smooth muscle cells; actives raise or lower the signal;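 further: cell surface tissue factor protein level read by ELISA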
[2] = read-out: Interferon-gamma inducible Protein 10 (IP10), CXCL10 (gene 3627); assay: BSK_hDFCGF_IP10: BioMAP Diversity Plus: hDFCGF Assay for Interferon-gamma inducible Protein 10 (IP10) Biomarker Activity (AID 2283053); conditions: primary human foreskin fibroblasts; actives raise or lower the signal
Procedure, shortened: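 Cells: human dermal foreskin fibroblasts. Exposure: 24 h post-dosing. Detection: IP-10 ELISA, with values expressed against DMSO controls and fitted in both directions.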

[3] = read-out: Urokinase-type plasminogen activator receptor (uPAR), PLAUR (gene 5329); assay: BSK_CASM3C_uPAR: BioMAP Diversity Plus: CASM3C Assay for Urokinase-type plasminogen activator receptor (uPAR) Biomarker Activity (AID 2283054); conditions: primary human coronary artery smooth muscle cells; actives raise or lower the signal;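 further: cell-surface uPAR protein level quantified by ELISA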
[4] = read-out: Vascular cell adhesion molecule 1 (VCAM1), VCAM1 (gene 7412); assay: BSK_CASM3C_VCAM1: BioMAP Diversity Plus: CASM3C Assay for Vascular cell adhesion molecule 1 (VCAM1) Biomarker Activity (AID 2283055); conditions: primary human coronary artery smooth muscle cells; actives raise or lower the signal;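 further: VCAM-1 protein level quantified by ELISA on the cells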
[5] = read-out: Collagen III, COL3A1 (gene 1281); assay: BSK_hDFCGF_CollagenIII: BioMAP Diversity Plus: hDFCGF Assay for Collagen III Biomarker Activity (AID 2283056); conditions: primary human foreskin fibroblasts; actives raise or lower the signal
Procedure, shortened: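 Response relative to DMSO, fitted in both directions, reflects ELISA-measured collagen III in human primary skin fibroblasts 24 h after compound addition.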

[6] = read-out: Epidermal growth factor receptor (EGFR), EGFR (gene 1956); assay: BSK_hDFCGF_EGFR: BioMAP Diversity Plus: hDFCGF Assay for Epidermal growth factor receptor (EGFR) Biomarker Activity (AID 2283057); conditions: primary human foreskin fibroblasts; actives raise or lower the signal
Procedure, shortened: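 Dosing human primary skin fibroblasts, then measuring surface EGFR by ELISA at 24 h, gives the endpoint; gains and losses relative to DMSO were fitted in both directions.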

[7] = read-out: Interleukin-8 (IL8), CXCL8 (gene 3576); assay: BSK_hDFCGF_IL8: BioMAP Diversity Plus: hDFCGF Assay for Interleukin-8 (IL8) Biomarker Activity (AID 2283058); conditions: primary human foreskin fibroblasts; actives raise or lower the signal
Procedure, shortened: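 Fibroblast monolayers (human foreskin, hDFCGF) received test chemical for 24 h before ELISA detection of IL-8; either increases or decreases relative to DMSO count as activity.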

[8] = BSK_hDFCGF_Proliferation: Cell Proliferation Assessment in the BioMAP Diversity Plus: hDFCGF Assay (AID 2283059); conditions: primary human foreskin fibroblasts;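 further: curves fitted for both rise and fall of signal versus DMSO baseline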
Procedure, shortened: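 Sub-confluent human foreskin fibroblast cultures receive test chemical […]. Relative cell number is quantified by sulforhodamine B staining (0.1%, after 10% TCA fixation) at 560 nm, with bidirectional fitting referenced to DMSO.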

[9] = BSK_hDFCGF_SRB: Viability Assessment in the BioMAP Diversity Plus: hDFCGF Assay (AID 2283061); conditions: primary human foreskin fibroblasts;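 further: cells exposed to compound for 24 h before the read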
Procedure, shortened: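 SRB-based viability read on primary human skin fibroblasts at 24 h: TCA fixation, 0.1% dye, 560 nm. Gain or loss of signal is fitted against the DMSO negative control.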

[10] = read-out: TIMP metallopeptidase inhibitor 1 (TIMP1), TIMP1 (gene 7076); assay: BSK_hDFCGF_TIMP1: BioMAP Diversity Plus: hDFCGF Assay for TIMP metallopeptidase inhibitor 1 (TIMP1) Biomarker Activity (AID 2283062); conditions: primary human foreskin fibroblasts; actives raise or lower the signal
Procedure, shortened: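 Bidirectional curve fitting against DMSO baseline yielded this endpoint, based on ELISA detection of TIMP-1 in primary human foreskin fibroblasts exposed to compound for 24 h.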

[11] = read-out: Monokine induced gamma interferon (MIG), CXCL9 (gene 4283); assay: BSK_hDFCGF_MIG: BioMAP Diversity Plus: hDFCGF Assay for Monokine induced gamma interferon (MIG) Biomarker Activity (AID 2283063); conditions: primary human foreskin fibroblasts; actives raise or lower the signal
Procedure, shortened: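 Endpoint derived by bidirectional fitting relative to DMSO; MIG quantified via ELISA in primary human foreskin fibroblasts harvested 24 h after dosing.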

[12] = read-out: Vascular cell adhesion molecule 1 (VCAM1), VCAM1 (gene 7412); assay: BSK_hDFCGF_VCAM1: BioMAP Diversity Plus: hDFCGF Assay for Vascular cell adhesion molecule 1 (VCAM1) Biomarker Activity (AID 2283065); conditions: primary human foreskin fibroblasts; actives raise or lower the signal
Procedure, shortened: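 Measured after 24 h chemical treatment of primary human skin fibroblasts, VCAM-1 was detected by ELISA and concentration-response analysed in both directions versus DMSO vehicle.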

[13] = read-out: Plasminogen activator inhibitor-1 (PAI1), SERPINE1 (gene 5054); assay: BSK_hDFCGF_PAI1: BioMAP Diversity Plus: hDFCGF Assay for Plasminogen activator inhibitor-1 (PAI1) Biomarker Activity (AID 2283066); conditions: primary human foreskin fibroblasts; actives raise or lower the signal
Procedure, shortened: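 Fibroblasts from human foreskin were treated with test chemical. After 24 h, PAI-1 was measured by ELISA. Activity was fitted in both directions relative to DMSO.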

[14] = read-out: Intercellular Adhesion Molecule 1 (ICAM1), ICAM1 (gene 3383); assay: BSK_KF3CT_ICAM1: BioMAP Diversity Plus: KF3CT Assay for Intercellular Adhesion Molecule 1 (ICAM1) Biomarker Activity (AID 2283067); conditions: primary human keratinocytes with fibroblasts; actives raise or lower the signal
Procedure, shortened: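 Bidirectional curve fitting against a DMSO baseline was applied to ICAM-1 ELISA signal from primary human skin co-cultures harvested 24 h after treatment, with SRB staining of parallel wells for overt cytotoxicity.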

[15] = BSK_KF3CT_SRB: Viability Assessment in the BioMAP Diversity Plus: KF3CT Assay (AID 2283069); conditions: primary human keratinocytes with fibroblasts;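 further: fitted for both signal gain and loss against DMSO baseline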
Procedure, shortened: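 Overt cytotoxicity is assessed as total protein by sulforhodamine B staining in parallel human skin co-cultures at 24 h after dosing. DMSO serves as negative control and baseline.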

[16] = read-out: Interleukin-1 alpha (IL1a), IL1A (gene 3552); assay: BSK_KF3CT_IL1a: BioMAP Diversity Plus: KF3CT Assay for Interleukin-1 alpha (IL1a) Biomarker Activity (AID 2283070); conditions: primary human keratinocytes with fibroblasts; actives raise or lower the signal
Procedure, shortened: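 Readout is IL-1a level by ELISA, compared bidirectionally with DMSO as baseline. Cells: human keratinocytes co-cultured with foreskin fibroblasts, harvested 24 h post-dose.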

[17] = read-out: TIMP metallopeptidase inhibitor 2 (TIMP2), TIMP2 (gene 7077); assay: BSK_KF3CT_TIMP2: BioMAP Diversity Plus: KF3CT Assay for TIMP metallopeptidase inhibitor 2 (TIMP2) Biomarker Activity (AID 2283071); conditions: primary human keratinocytes with fibroblasts; actives raise or lower the signal
Procedure, shortened: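 Chemicals were dosed onto human skin primary co-cultures of keratinocytes and foreskin fibroblasts, and TIMP-2 was measured by ELISA after 24 hours. Activity in either direction was fitted relative to DMSO.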

[18] = read-out: Macrophage colony-stimulating factor (MCSF), CSF1 (gene 1435); assay: BSK_hDFCGF_MCSF: BioMAP Diversity Plus: hDFCGF Assay for Macrophage colony-stimulating factor (MCSF) Biomarker Activity (AID 2283060); conditions: primary human foreskin fibroblasts; actives raise or lower the signal
Procedure, shortened: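 fibroblasts (human foreskin, primary), 24 h post-dose; M-CSF by ELISA; bidirectional fit, DMSO = baseline.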

[19] = read-out: Matrix Metallopeptidase 1 (MMP1), MMP1 (gene 4312); assay: BSK_hDFCGF_MMP1: BioMAP Diversity Plus: hDFCGF Assay for Matrix Metallopeptidase 1 (MMP1) Biomarker Activity (AID 2283064); conditions: primary human foreskin fibroblasts; actives raise or lower the signal
Procedure, shortened: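 Human foreskin fibroblasts exposed to chemical for 24 h; MMP1 detected by ELISA, with DMSO as baseline for bidirectional fitting.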

[20] = read-out: Interferon-gamma inducible Protein 10 (IP10), CXCL10 (gene 3627); assay: BSK_KF3CT_IP10: BioMAP Diversity Plus: KF3CT Assay for Interferon-gamma inducible Protein 10 (IP10) Biomarker Activity (AID 2283068); conditions: primary human keratinocytes with fibroblasts; actives raise or lower the signal
Procedure, shortened: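 ELISA read-out of IP-10 after 24 h chemical dosing of human skin primary co-culture (keratinocytes, foreskin fibroblasts). Gain or loss of signal relative to DMSO, bidirectional curve fit.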

Measured: AC50

CC(=O)O[C@]1(C(C)=O)CC[C@H]2[C@@H]3C=C(Cl)C4=CC(=O)[C@@H]5C[C@@H]5[C@]4(C)[C@H]3CC[C@@]21C
active: [5] 27 µM | [8] 17 µM | [13] 1.74 µM
not listed: [18] | [19] | [20]
inactive: all other assays above

C#CC(O)C(CC)CCCC (configuration not stated)
not listed: [5]
inactive: all other assays above

CCCCCCCCCCCCCCCCO
active: [8] 6.73 µM | [11] 0.777 µM
not listed: [19]
inactive: all other assays above

CC(COCC(C)OC(=O)c1ccccc1)OC(=O)c1ccccc1 (configuration not stated)
active: [8] 33.7 µM
not listed: [19]
inactive: all other assays above

CCCC(=O)O
not listed: [5] | [19]
inactive: all other assays above

OCC(O)CO
not listed: [5] | [19]
inactive: all other assays above

CCCCCCCC(=O)OC
not listed: [5]
inactive: all other assays above

N[C@@H](Cc1c[nH]c2ccccc12)C(=O)O
not listed: [5] | [19]
inactive: all other assays above
